{"source": "PubChem BioAssay AID624330", "about": "(Southern Research Specialized Biocontainment Screening …, 2012)", "note": "Out of some 340,000 compounds screened, about 2,100 (0.62%) were called active.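 The calls were made as follows: active = first-screen hits whose inhibition reached a set limit at any dose in the follow-up dose series; inconclusive = inhibition above the set first-screen limit but never retested; inactive = the rest.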 Only a sample is shown. Entries with a potency or affinity are not part of this list."}
{"target": "Rac GTPase-activating protein 1 (Homo sapiens) (UniProt Q9H0H5)", "sequence (Q9H0H5 whole entry, looked up)": "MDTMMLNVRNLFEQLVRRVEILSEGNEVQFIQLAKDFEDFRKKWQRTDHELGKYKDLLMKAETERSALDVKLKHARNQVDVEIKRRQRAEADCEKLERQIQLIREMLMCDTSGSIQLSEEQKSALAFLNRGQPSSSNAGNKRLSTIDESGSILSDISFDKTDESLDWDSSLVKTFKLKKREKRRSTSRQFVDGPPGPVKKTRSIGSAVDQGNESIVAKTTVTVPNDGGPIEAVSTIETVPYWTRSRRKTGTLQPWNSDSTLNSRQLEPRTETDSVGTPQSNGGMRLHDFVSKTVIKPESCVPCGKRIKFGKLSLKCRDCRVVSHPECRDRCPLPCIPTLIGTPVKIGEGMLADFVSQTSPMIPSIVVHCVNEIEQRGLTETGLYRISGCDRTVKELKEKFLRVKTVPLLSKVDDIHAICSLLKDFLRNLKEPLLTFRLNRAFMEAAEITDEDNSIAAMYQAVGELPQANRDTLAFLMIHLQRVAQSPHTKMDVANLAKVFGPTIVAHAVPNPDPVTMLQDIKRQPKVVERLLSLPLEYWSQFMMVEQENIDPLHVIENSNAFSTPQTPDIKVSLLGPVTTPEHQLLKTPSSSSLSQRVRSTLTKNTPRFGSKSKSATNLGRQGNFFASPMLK", "experiment": "MgcRacGAP GTPase-activating activity inhibitors, confirmation, biochemical, ADP Hunter fluorescence, primary and confirmatory (AID 624330);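 also: fluorescence reports GDP produced by GAP-driven GTP hydrolysis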", "details": "MgcRacGAP-stimulated Rac1 GTP hydrolysis, at 30 µM, stronger effect = higher value, GST-tagged Rac1 F28L mutant substrate"}
{"compound": "COCCNC(=S)N/N=C/c1c2ccccc2cc2ccccc12", "inhibition": "6.58% (inactive)"}
{"compound": "COc1ccccc1CC(=O)Nc1ccc2c(C)cc(=O)oc2c1", "inhibition": "4.86% (inactive)"}
{"compound": "COC(=O)C(CC(C)C)NC(=O)c1cccs1", "note": "(stereo not given)", "inhibition": "0.95% (inactive)"}
{"compound": "COc1ccc(N=C2S/C(=C\\c3cccs3)C(=O)N2CC(C)C)cc1", "inhibition": "12.5% (inactive)"}
{"compound": "CC(C(=O)Nc1ccc(F)c(F)c1F)N1CCCCCC1", "note": "(stereo not given)", "inhibition": "9.76% (inactive)"}
{"compound": "O=C(CN1CCCCC1)NCC(=O)Nc1ccc(F)c(F)c1F", "inhibition": "-2.94% (inactive)"}
{"compound": "CC(C(=O)NCC(=O)Nc1ccc(F)c(F)c1F)N1CCN(Cc2ccc(C#N)cc2)CC1", "note": "(stereo not given)", "inhibition": "-0.12% (inactive)"}
{"compound": "O=C(CN1CCN(Cc2cccc(C(F)(F)F)c2)CC1)NCC(=O)Nc1ccc(F)c(F)c1F", "inhibition": "3.75% (inactive)"}
{"compound": "COc1ccc(N(CC(C)C)S(=O)(=O)c2nnc(NC(=O)CC(C)C)s2)cc1", "inhibition": "2.69% (inactive)"}
{"compound": "CC(=O)Nc1cc(-c2ccccc2)nn1Cc1ccc(Cl)cc1", "inhibition": "-1.04% (inactive)"}
{"compound": "[O-]/[N+](=N\\Nc1ccc(Cl)cc1)c1ccccc1", "inhibition": "9.79% (inactive)"}
{"compound": "CC[n+]1cc(C)ccc1/C=C/c1ccc(N(C)C)cc1", "inhibition": "7.19% (inactive)"}
{"compound": "CN(C)c1ccc(/C=C/c2cc[n+](C)cc2)cc1", "inhibition": "22.9% (inactive)"}
{"compound": "CN1/C(=C/c2cc[n+](C)c3ccccc23)C=Cc2ccccc21", "inhibition": "31.4% (inactive)"}
{"compound": "CN(C)c1ccc(C=Cc2ccnc3c(O)cccc23)cc1", "inhibition": "8.47% (inactive)"}
{"compound": "CC[n+]1ccccc1/C=C/c1ccc(N(C)C)cc1", "inhibition": "10.2% (inactive)"}
{"compound": "CN1C=C/C(=C\\c2cc[n+](C)c3ccccc23)c2ccccc21", "inhibition": "-0.62% (inactive)"}
{"compound": "Fc1ccc(C2CC(c3ccco3)n3ncnc3N2)cc1", "note": "(stereo not given)", "inhibition": "-3.61% (inactive)"}
{"compound": "Cc1cc(C(=O)Nc2sccc2C(N)=O)c(C)o1", "inhibition": "2.82% (inactive)"}
{"compound": "CCc1ccc2oc(C(=O)Nc3cccnc3)c(C)c2c1", "inhibition": "3.43% (inactive)"}
{"compound": "COc1ccc(NC(=O)NC(C)c2ccccc2)cc1", "note": "(stereo not given)", "inhibition": "7.88% (inactive)"}
{"compound": "CN1CCN(c2nc3ccccn3c(=O)c2/C=C(\\C#N)S(=O)(=O)c2ccccc2)CC1", "inhibition": "10.8% (inactive)"}
{"compound": "O=C(CCN1C(=O)C2C3CC(C(Br)C3Br)C2C1=O)OCC(=O)c1ccccc1", "note": "(stereo not given)", "inhibition": "7.46% (inactive)"}
{"compound": "O=C(CNS(=O)(=O)c1ccc(Cl)cc1)NC1CCCCC1", "inhibition": "-0.07% (inactive)"}
{"compound": "Cc1cc(C(=O)NCc2ccc(F)cc2)n(-c2ccccc2)n1", "inhibition": "12.3% (inactive)"}
{"compound": "COc1ccc(CN2CCN(CCCc3ccccc3)C(CCO)C2)c(OC)c1", "note": "(stereo not given)", "inhibition": "3.22% (inactive)"}
{"compound": "COc1cccc(N2CCN(Cc3ncc(-c4ccccc4)o3)CC2)c1", "inhibition": "7.37% (inactive)"}
{"compound": "Cc1cc(N/N=C/c2c[nH]c3ccccc23)c2ccccc2n1", "inhibition": "-1.16% (inactive)"}
{"compound": "Cc1ccc(/C=N/Nc2nc3ccccc3[nH]2)s1", "inhibition": "-6% (inactive)"}
{"compound": "Fc1c(F)c(F)c(N/N=C/c2c[nH]c3ccccc23)c(F)c1F", "inhibition": "3.69% (inactive)"}
{"compound": "CC(C)n1c(/N=C/c2c[nH]c3ccccc23)nc2ccccc21", "inhibition": "1.11% (inactive)"}
{"compound": "Cn1c(/N=C/c2c[nH]c3ccccc23)nc2ccccc21", "inhibition": "8.49% (inactive)"}
{"compound": "Cc1cc(=O)[nH]c(N/N=C/c2c[nH]c3ccccc23)n1", "inhibition": "22.9% (inactive)"}
{"compound": "Cc1ccccc1/C=N/Nc1nc2ccccc2[nH]1", "inhibition": "18.4% (inactive)"}
{"compound": "COc1ccc(/C=N/Nc2nc3ccccc3[nH]2)c(OC)c1OC", "inhibition": "12.8% (inactive)"}
{"compound": "Cc1ccc(-c2nc(C3CCN(S(C)(=O)=O)CC3)no2)cc1", "inhibition": "10.6% (inactive)"}
{"compound": "O=C1NC(Cc2ccccc2)c2nc3ccc(Cl)cc3c(=O)n2-c2ncccc21", "note": "(stereo not given)", "inhibition": "7.29% (inactive)"}
{"compound": "CC(NS(C)(=O)=O)C(c1cccs1)N1CCN(C)CC1", "note": "(stereo not given)", "inhibition": "10.3% (inactive)"}
{"compound": "CCOC(=O)N1CCN(CC(O)COc2ccc(C(C)C)c(C)c2)CC1", "note": "(stereo not given)", "inhibition": "5.78% (inactive)"}
{"compound": "COCC1CCCCN1C(=O)c1ccc(OC2CCN(CCc3ccccc3)CC2)cc1", "note": "(stereo not given)", "inhibition": "10.2% (inactive)"}
{"compound": "COC(=O)c1cc(S(=O)(=O)N2CCC(c3cc(OC)ccc3OC)C2)c[nH]1", "note": "(stereo not given)", "inhibition": "8.61% (inactive)"}
{"compound": "Cc1ccc(-c2sc(C)nc2CC(=O)O)cc1", "inhibition": "13.9% (inactive)"}
{"compound": "O=C(Nc1cccc(-n2cnnn2)c1)c1cc(Cl)nc(Cl)c1", "inhibition": "9.64% (inactive)"}
{"compound": "COc1ccccc1/C=C/C(=O)OCc1nc2ccccc2c(=O)[nH]1", "inhibition": "7.19% (inactive)"}
{"compound": "CC(C)(Oc1ccc(Cl)cc1)C(=O)NC1CC1", "inhibition": "7.55% (inactive)"}
{"compound": "CCC(C)c1ccc(OCC(=O)Nc2ccc3c(c2)C(=O)NC3=O)cc1", "note": "(stereo not given)", "inhibition": "5.62% (inactive)"}
{"compound": "c1ccc(-c2ccccc2OCCCCN2CCCCC2)cc1", "inhibition": "29.3% (inactive)"}
{"compound": "C=CCNC(=S)N/N=C(\\C)c1ccc(-n2ccnc2)cc1", "inhibition": "-11.5% (inactive)"}
{"compound": "CN(CC(=O)Nc1ccc(S(N)(=O)=O)cc1)C1CCCCC1", "inhibition": "1.98% (inactive)"}
{"compound": "CN(CC(=O)Nc1ccc(Cl)c(Cl)c1)C1CCCCC1", "inhibition": "23.1% (inactive)"}
{"compound": "CC1CCCCN1CC(=O)Nc1ccc2c(c1)OC(F)(F)O2", "note": "(stereo not given)", "inhibition": "-6.38% (inactive)"}
{"compound": "CN(CC(=O)Nc1ccc(Cl)cc1)C1CCCCC1", "inhibition": "9.37% (inactive)"}
{"compound": "COc1ccc(NC(=O)CN(C)C2CCCCC2)cc1Cl", "inhibition": "12.2% (inactive)"}
{"compound": "O=C(CN1CCOCC1)Nc1ccc2c(c1)OC(F)(F)O2", "inhibition": "1.95% (inactive)"}
{"compound": "c1ccc(Cc2nc3ccccc3o2)cc1", "inhibition": "8.84% (inactive)"}
{"compound": "CCN(c1ccccc1)S(=O)(=O)c1ccc(C(=O)Nc2cccc(NC(C)=O)c2)cc1", "inhibition": "5.09% (inactive)"}
{"compound": "COc1ccc(/C=C2\\SC(=S)N(CCC(=O)Nc3ccc(C(=O)O)cc3)C2=O)cc1OC", "inhibition": "0.85% (inactive)"}
{"compound": "CC(=Nc1ccccc1)Nc1ccccc1", "inhibition": "5.11% (inactive)"}
{"compound": "CC(=O)Nc1ccc(N=NN2CCOCC2)cc1", "inhibition": "4.54% (inactive)"}
{"compound": "O=C(Cc1ccccc1)Nc1ccc(C(=O)Nc2ccc(O)cc2)cc1", "inhibition": "24.4% (inactive)"}
{"compound": "NC(=Nc1ccccc1)Nc1ccccc1", "inhibition": "7.17% (inactive)"}
{"compound": "O=C(COC(=O)c1ccc(O)cc1)Nc1ccccc1", "inhibition": "10.2% (inactive)"}
{"compound": "COCC(=O)Nc1ccc(F)cc1", "inhibition": "-1.69% (inactive)"}
{"compound": "O=C(CC(=O)Nc1ccc(F)cc1)Nc1ccc(F)cc1", "inhibition": "5.61% (inactive)"}
{"compound": "CC(=O)Nc1ccc(N=Nc2ccccc2)cc1", "inhibition": "0.87% (inactive)"}
{"compound": "CCC(Oc1ccccc1)C(=O)Nc1ccccc1N1CCCC1", "note": "(stereo not given)", "inhibition": "7.77% (inactive)"}
{"compound": "CNC(=O)c1oc(-c2ccccc2)nc1C", "inhibition": "10.8% (inactive)"}
{"compound": "O=C(COC(=O)C1CC(=O)N(c2ccc3c(c2)OCCO3)C1)Nc1ccc2c(c1)CCC2", "note": "(stereo not given)", "inhibition": "8.9% (inactive)"}
{"compound": "O=C1CC(NS(=O)(=O)c2cccnc2)CN1c1cccc(F)c1", "note": "(stereo not given)", "inhibition": "6.2% (inactive)"}
{"compound": "COC(=O)C(C(=O)N1CCN(C)CC1)C1CCCCCC1", "note": "(stereo not given)", "inhibition": "-1.36% (inactive)"}
{"compound": "Cc1ccc(NC(=O)c2cc(S(=O)(=O)N3CCOCC3)ccc2Cl)cc1S(=O)(=O)N1CCOCC1", "inhibition": "9.95% (inactive)"}
{"compound": "Cc1ccc(Nc2nc3ccccc3n3cnnc23)c(Cl)c1", "inhibition": "5.8% (inactive)"}
{"compound": "CCN(CC)C(=O)Cn1cc(C(=O)C(=O)NCCc2c[nH]c3ccccc23)c2ccccc21", "inhibition": "7.03% (inactive)"}
{"compound": "CCN(CC)CCN(C(=O)c1cc2ccccc2cc1OC)c1nc2ccc(F)cc2s1", "inhibition": "6.61% (inactive)"}
{"compound": "COc1cc(OC)c(OC)cc1CN1CCN(Cc2ccc(C(F)(F)F)cc2)CC1", "inhibition": "24.6% (inactive)"}
{"compound": "FC(F)(F)c1ccc(CN2CCCCCC2)cc1", "inhibition": "16.1% (inactive)"}
{"compound": "COc1cc(CN2CCN(C(O)(c3ccccc3)c3ccccc3)CC2)cc(OC)c1OC", "inhibition": "27.9% (inactive)"}
{"compound": "COc1ccc(CN2CCCCCC2)cc1", "inhibition": "18.2% (inactive)"}
{"compound": "O=C(O)CC1(CC(=O)NCc2cc(F)cc3c2OCOC3)CCCCC1", "inhibition": "5.25% (inactive)"}
{"compound": "CN(CCc1cn[nH]c1)C(=O)CC1C(=O)NCCN1Cc1ccccc1C(F)(F)F", "note": "(stereo not given)", "inhibition": "-8.64% (inactive)"}
{"compound": "Cc1ccc(C(=O)NC(=O)CSc2ncccc2C(=O)O)cc1", "inhibition": "1.2% (inactive)"}
{"compound": "Cc1ccc(S(=O)(=O)NN2C(=O)c3ccccc3NC2(C)C)cc1", "inhibition": "6.9% (inactive)"}
{"compound": "CC[C@H](C)[C@H](NC(N)=O)C(=O)Nc1ccc2c(c1)OCO2", "inhibition": "3.75% (inactive)"}
{"compound": "N#Cc1ccccc1S(=O)(=O)N1CCC(C(=O)Nc2cccc(C(=O)NC3CC3)c2)CC1", "inhibition": "-0.25% (inactive)"}
{"compound": "CCOC(=O)c1cc(CC)sc1/N=C/c1c(O)ccc2ccccc12", "inhibition": "8.65% (inactive)"}
{"compound": "CCOC(=O)c1c(/N=C/c2ccc(C)cc2O)sc2c1CCC2", "inhibition": "5.81% (inactive)"}
{"compound": "CCOC(=O)c1c(/N=C/c2ccc(OC)cc2O)sc2c1CCN(C)C2", "inhibition": "17% (inactive)"}
{"compound": "Cc1cc(C(=O)O)ccc1N=Cc1c(O)ccc2ccccc12", "inhibition": "3.39% (inactive)"}
{"compound": "N#Cc1ccc(OCC(=O)N2CCN(C(=O)c3ccco3)CC2)cc1", "inhibition": "3.79% (inactive)"}
{"compound": "Cc1cc(COc2ccccc2OCc2cc(C)no2)on1", "inhibition": "9.58% (inactive)"}
{"compound": "CCOC(=O)c1c(NC(C)=O)sc2c(O)c(Br)ccc12", "inhibition": "4.12% (inactive)"}
{"compound": "CCOC(=O)c1c(NC(C)=O)sc2c(OC)c(Br)ccc12", "inhibition": "-9.05% (inactive)"}
{"compound": "CCOC(=O)c1c(N)sc(N)c1C(=O)OCC", "inhibition": "7.17% (inactive)"}
{"compound": "CCOC(=O)c1c(N)sc2c(OCC)c(Br)ccc12", "inhibition": "5.92% (inactive)"}
{"compound": "CN(CC(=O)Nc1ccc(F)cc1)C(=O)COC(=O)CCN1C(=O)C2CC=CCC2C1=O", "note": "(stereo not given)", "inhibition": "2.06% (inactive)"}
{"compound": "O=C(CSc1nc(=O)n(CCN2CCOCC2)c2c1CCCC2)Nc1ccc([N+](=O)[O-])cc1", "inhibition": "-4.11% (inactive)"}
{"compound": "COc1ccc(NC(=O)NNC(=O)C(C)Oc2ccc3ccccc3c2)cc1OC", "note": "(stereo not given)", "inhibition": "12.5% (inactive)"}
{"compound": "CCn1c(=O)c2c3c(sc2n(C)c1=O)CCC3", "inhibition": "10.3% (inactive)"}
{"compound": "CCn1c(=O)c2c3c(sc2n2cnnc12)CCC3", "inhibition": "4.61% (inactive)"}
{"compound": "c1ccc(CN2CCC3CC2c2cc(N4CCOCC4)ccc23)cc1", "note": "(stereo not given)", "inhibition": "11.4% (inactive)"}
